Compounds with a hit are over-represented: about 7.9% of the library has one in this group of screens.
LASV entry inh – Lassa virus entry inhibition | Lassa virus pseudotype entry inhibition, cell reporter | Potency, µM (doses to about 37.9 µM), hits mostly inhibitors | actives 1.2% (n = 300,000); calls by dose curve; tested in HEK293 cells; further: nearly all actives have a fitted effect of over 50% in size
FMDV antiviral – antivirals against foot and mouth disease virus; actives 1.2% (n = 410,000); Potency, µM (doses to about 57.9 µM), most hits filed as inhibitors; FMDV antiviral cell-based qHTS; calls by dose curve; tested in HEK293T cells; further: read-out not given here; nearly all actives have a fitted effect of over 45% in size
HCMV antiviral – blocks human cytomegalovirus replication; HFF cells, HCMV-luciferase reporter, 72 h; stronger effect = lower value; activity change, negative = inhibition, % at 57.5 µM; actives 4.5% (n = 410,000); in the data active means activity change below about -60%; inconclusive means no clear call, values can overlap the other calls; inactive means above about -39%
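Steps: HFFs plated, 16 h 37C; compounds added; HCMV-luciferase added to MOI 1 PFU/cell; 72 h 37C; OneGlo reagent, 5 min room temperature; luminescence read, normalized to controls.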
HCV inhibitor – blocks hepatitis C virus; Huh7.5.1 HCVcc-Cre infection, luciferase reporter, 44 h; Potency, µM (top dose mostly 41.8 µM), hits mostly inhibitors; actives 3.4% (n = 340,000); AID 651820; active means well fitted inhibition curve with a large enough effect; inconclusive means small, poorly fitted or top-dose-only effect, or another doubt; inactive means no such curve, though single readings can be large or run the other way
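A cell-based infection assay in which seeded cells (1,000 per well) receive test compound after 4 h, are inoculated with HCVcc-Cre at approximately 0.5 moi, and are incubated 44 h before luminescence detection.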
Marburg entry inh – inhibitors of Marburg virus binding or cell entry. Marburg virus pseudotyped entry inhibition, cell reporter. Potency, µM (titrated, usually from 37.8 µM), most hits filed as inhibitors. actives 1.8% (n = 300,000); calls by dose curve; tested in HEK293 cells
A number is an active result; [ ] = another dose, or the depositor's remark.

For COCCN(C(=O)c1csnn1)C(C(=O)NC1CCCCC1)c1ccccc1 (stereo not drawn) the results were LASV entry inh inactive, FMDV antiviral inactive, HCMV antiviral inactive, HCV inhibitor inactive and Marburg entry inh inactive.
COc1ccc(CNC(=O)c2ccccc2[N+](=O)[O-])cc1 was read as LASV entry inh inactive, FMDV antiviral inactive, HCMV antiviral -108, HCV inhibitor inactive and Marburg entry inh inconclusive.
For COc1ccc2nc(NC(=O)C3CCN(S(=O)(=O)c4cccnc4)CC3)sc2c1 the results were FMDV antiviral inconclusive, HCMV antiviral inactive, HCV inhibitor inconclusive and Marburg entry inh inactive.
Screening O=C(C1CCCCC1)N1CCC2CC1c1cc(-c3ccc4c(c3)OCO4)ccc12 (stereo not drawn) returned FMDV antiviral inactive and HCMV antiviral inactive.
CCOc1ccc(Oc2ccc(Cl)cc2NC(=O)CCNC(C)=O)cc1 was read as LASV entry inh inactive, FMDV antiviral inactive, HCMV antiviral -65.5, HCV inhibitor inactive and Marburg entry inh inactive.
Screening CCc1nc(SCC(=O)c2ccccc2)c2c(=O)n(C)c(=O)n(C)c2n1 returned LASV entry inh inactive, FMDV antiviral inconclusive, HCMV antiviral inactive, HCV inhibitor 13µM and Marburg entry inh inconclusive.
`C=CCN1C(=O)c2ccccc2Sc2ccc(C(=O)N3CCC4(CC3)OCCO4)cc21` gave LASV entry inh inactive, FMDV antiviral inactive, HCMV antiviral -66, HCV inhibitor inconclusive and Marburg entry inh inactive.
For CCn1c(=O)n(CC)c2cc(S(=O)(=O)N3CCc4ccccc43)ccc21 the results were LASV entry inh inactive, HCMV antiviral -92, HCV inhibitor 13µM and Marburg entry inh inconclusive.
For O=C(O)/C=C/C(=O)Nc1ccccc1SC(F)(F)F the results were LASV entry inh inactive, FMDV antiviral inactive, HCMV antiviral inactive, HCV inhibitor inactive and Marburg entry inh inactive.
Screening Cc1ccc(C(=O)N2CCN(c3ccc(F)cc3)CC2)cc1S(=O)(=O)N1CCCCC1 returned LASV entry inh inconclusive, FMDV antiviral inconclusive, HCMV antiviral -84 and Marburg entry inh inconclusive.
Screening NNC(=O)Nc1cccc(C(F)(F)F)c1 returned LASV entry inh inactive, FMDV antiviral inactive, HCMV antiviral inactive, HCV inhibitor inactive and Marburg entry inh inactive.
Screening COc1ccc(OC)c2c1sc(=NC(=O)C(C)(C)C)n2C returned FMDV antiviral inactive, HCMV antiviral inactive and HCV inhibitor 10µM.
`CC(=O)Nc1ccc(NC(=O)C(C)OC(=O)c2ccc(S(=O)(=O)N3CCCCCC3)cc2)cc1` (stereo not drawn) gave LASV entry inh inconclusive, FMDV antiviral inactive, HCMV antiviral -72, HCV inhibitor inconclusive and Marburg entry inh inconclusive.
O=C(C1=C(C(=O)N(C2CCCCC2)C2CCCCC2)CCCC1)N1CCCCC1 was read as Marburg entry inh inactive.
`COc1ccc(NC(=O)Nc2ccc3c(c2)CC(=O)N([C@H](C)CO)C[C@@H](C)[C@H](CN(C)C(=O)Nc2ccccc2)O3)cc1` gave FMDV antiviral inactive, HCMV antiviral inconclusive and HCV inhibitor inconclusive.
`CC1(C)CC(N2CCN(Cc3ccccc3)CC2)=CC(=[N+]2CCCCC2)C1` gave LASV entry inh inconclusive, FMDV antiviral inconclusive, HCMV antiviral active, HCV inhibitor inconclusive and Marburg entry inh 6.51µM.
For CCc1ccc2oc(C(=O)N(Cc3ccc(N(C)C)cc3)Cc3ccco3)c(C)c2c1 the results were LASV entry inh inconclusive, FMDV antiviral inactive, HCMV antiviral inactive and Marburg entry inh inactive.
`CCc1ccc(C(=O)Nc2ccc(OC)c(S(=O)(=O)N3CCCCC3)c2)cc1` gave FMDV antiviral inconclusive, HCMV antiviral -97 and HCV inhibitor 4.5µM.
CC(=O)N(Cc1ccc2c(c1)OCO2)Cc1cc2ccc(C)cc2nc1-c1cccc(C)c1 was read as FMDV antiviral inactive.
Cc1ccc(/C=C2\C(=O)NC(=O)N(Cc3ccccc3Cl)C2=O)o1 was read as FMDV antiviral 31.6µM, HCMV antiviral inactive and HCV inhibitor inactive.
`COc1ccc(OC)c(CCNC(=O)CS(=O)(=O)Cc2nc(-c3cccc(Cl)c3)oc2C)c1` gave LASV entry inh inactive, FMDV antiviral inconclusive, HCMV antiviral inactive and Marburg entry inh inactive.
`COC(=O)C(C(C)=O)[C@@H](NC(=O)NCc1ccccc1)c1ccccc1` (stereo partly drawn) gave Marburg entry inh inactive.
For CCN(CC)c1c([N+](=O)[O-])c(=O)n(C)c2ccccc12 the results were LASV entry inh inactive, FMDV antiviral inconclusive, HCMV antiviral inactive, HCV inhibitor inactive and Marburg entry inh inconclusive.
`C/C(=N/NC(=O)c1cccs1)c1c(C)[nH]n(-c2nc3ccccc3s2)c1=O` gave LASV entry inh inconclusive, FMDV antiviral inactive, HCMV antiviral inactive, HCV inhibitor inactive and Marburg entry inh 4.61µM.
`NC(=S)N=Nc1c(O)n(Cc2ccc(Br)cc2)c2ccccc12` gave LASV entry inh inconclusive, FMDV antiviral inactive, HCMV antiviral inactive, HCV inhibitor 1µM and Marburg entry inh inconclusive.
Screening Oc1ccc(C=NC2CCCCC2)c(O)c1 returned LASV entry inh inconclusive, FMDV antiviral inactive, HCMV antiviral inactive, HCV inhibitor inactive and Marburg entry inh inactive.
`Cc1ccccc1Nc1c(-c2ccc(N3CCOCC3)cc2)nc2ccc(Cl)cn12` gave LASV entry inh inactive, FMDV antiviral inactive, HCMV antiviral inactive and Marburg entry inh inactive.
For N#Cc1cc(C#N)c(N2CCN(c3cccc(Cl)n3)CC2)nc1N the results were LASV entry inh inactive, FMDV antiviral inactive, HCMV antiviral inactive, HCV inhibitor 11µM and Marburg entry inh inconclusive.
`CCOC(=O)C(C)N1C(=O)S/C(=C\c2ccc(-c3ccccc3C(=O)O)o2)C1=O` (stereo not drawn) gave FMDV antiviral inactive, HCMV antiviral inactive and HCV inhibitor inactive.
CC(Sc1nc2ccccc2c(=O)n1CC1CCCO1)C(=O)N(C)Cc1ccccc1 (stereo not drawn) was read as LASV entry inh inactive, FMDV antiviral inactive, HCMV antiviral inactive, HCV inhibitor inconclusive and Marburg entry inh inactive.
`COc1cc2nc(NC(=O)c3ccc(S(=O)(=O)N4CCOCC4)cc3)sc2cc1OC` gave LASV entry inh inactive, FMDV antiviral inactive and HCMV antiviral inactive.

Compound activity deposited in PubChem BioAssay by National Center for Advancing Translational Sciences (NCATS).
